# According to PubChem BioAssay (NCATS):
# Records with an inconclusive call do not appear. Calls of active or inactive are those of the source. Calls follow the shape of the dose curve; as a rule, active = well fitted inhibition curve with a large enough effect; inconclusive = small, poorly fitted or top-dose-only effect; inactive = flat fitted curve, though single readings scatter.
# Biological target: Lysine-specific demethylase 5B (Homo sapiens) (UniProt Q9UGL1)
# Assay: Optimization screen for KDM5B Histone Demethylases FDH coupled qHTS against the LOPAC library (AID 1347166); also: 0% is about no effect
# Conditions: KDM5B demethylation, FDH-coupled NADH fluorescence (FDH is formaldehyde dehydrogenase); series mostly up to 57.5 µM; activity, negative = inhibition: at the top concentration
# Procedure, shortened: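 KDM5BDeltaAP (200nM final) in 50mM HEPES pH 7.5, 0.01% Tween-20 was preincubated with compound for 10 min at room temperature. A substrate mix of 12.5uM H3K4Me3, 25uM a-ketoglutarate, ascorbate, Fe2+, NAD+ and formaldehyde dehydrogenase was then added. NADH fluorescence (340/450 nm) was read initially and after 30 min.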
# Chain of Lysine-specific demethylase 5B (Homo sapiens) (Q9UGL1 whole entry, looked up): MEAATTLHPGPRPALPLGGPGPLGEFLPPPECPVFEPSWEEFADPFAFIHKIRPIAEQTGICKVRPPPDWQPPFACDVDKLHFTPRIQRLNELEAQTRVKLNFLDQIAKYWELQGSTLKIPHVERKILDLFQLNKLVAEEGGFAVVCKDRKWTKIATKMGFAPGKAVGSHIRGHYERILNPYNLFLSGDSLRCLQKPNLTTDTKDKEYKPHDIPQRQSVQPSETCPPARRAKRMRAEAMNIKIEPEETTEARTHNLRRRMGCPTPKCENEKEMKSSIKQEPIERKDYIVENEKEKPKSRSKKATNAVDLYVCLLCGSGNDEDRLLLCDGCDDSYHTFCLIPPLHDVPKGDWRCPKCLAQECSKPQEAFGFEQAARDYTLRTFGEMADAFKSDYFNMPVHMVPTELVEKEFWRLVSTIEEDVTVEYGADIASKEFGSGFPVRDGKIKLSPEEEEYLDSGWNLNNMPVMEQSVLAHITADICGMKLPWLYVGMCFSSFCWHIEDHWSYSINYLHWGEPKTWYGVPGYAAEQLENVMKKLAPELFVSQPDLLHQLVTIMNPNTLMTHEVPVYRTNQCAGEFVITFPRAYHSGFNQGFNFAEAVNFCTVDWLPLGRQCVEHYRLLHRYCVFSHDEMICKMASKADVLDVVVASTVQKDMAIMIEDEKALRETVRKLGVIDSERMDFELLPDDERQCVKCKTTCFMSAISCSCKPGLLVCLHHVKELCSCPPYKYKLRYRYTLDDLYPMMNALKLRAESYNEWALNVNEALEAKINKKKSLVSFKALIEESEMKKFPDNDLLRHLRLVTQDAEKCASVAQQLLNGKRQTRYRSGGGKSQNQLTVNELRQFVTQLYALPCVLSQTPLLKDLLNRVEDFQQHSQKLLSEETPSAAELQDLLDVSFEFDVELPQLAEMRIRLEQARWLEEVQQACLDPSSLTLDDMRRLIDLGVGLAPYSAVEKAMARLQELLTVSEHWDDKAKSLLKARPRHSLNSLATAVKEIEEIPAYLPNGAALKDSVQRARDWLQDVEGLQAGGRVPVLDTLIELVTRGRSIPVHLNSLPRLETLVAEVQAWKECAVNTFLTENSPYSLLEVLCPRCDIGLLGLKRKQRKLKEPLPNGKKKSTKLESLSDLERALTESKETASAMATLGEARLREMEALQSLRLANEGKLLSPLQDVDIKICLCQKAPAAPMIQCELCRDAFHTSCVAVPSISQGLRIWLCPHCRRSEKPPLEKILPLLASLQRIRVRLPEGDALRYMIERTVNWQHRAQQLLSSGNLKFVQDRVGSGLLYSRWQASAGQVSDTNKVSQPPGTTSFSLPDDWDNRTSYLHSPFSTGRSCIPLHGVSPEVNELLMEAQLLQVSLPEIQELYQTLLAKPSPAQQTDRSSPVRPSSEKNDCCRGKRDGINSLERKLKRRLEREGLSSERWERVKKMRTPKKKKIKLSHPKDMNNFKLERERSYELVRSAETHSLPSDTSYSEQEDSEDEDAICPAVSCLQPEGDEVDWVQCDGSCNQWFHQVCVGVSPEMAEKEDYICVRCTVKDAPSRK
SMILES,"activity, negative = inhibition",outcome
Cc1ncsc1CCCl,-5.56% (inactive),–
O=c1[nH]oc2c1CCNC2,-2.19% (inactive),–
CN1C(=O)CCS(=O)(=O)C1c1ccc(Cl)cc1 (centres undefined),-8.23% (inactive),–
CC(C)N(CCC(C(N)=O)(c1ccccc1)c1ccccn1)C(C)C (centres undefined),–,inactive
O=C(O)CCCc1ccc(N(CCCl)CCCl)cc1,-7.83% (inactive),–
CC(NC(C)(C)C)C(=O)c1cccc(Cl)c1 (centres undefined),-6% (inactive),–
CC(C)(C)NCC(O)c1ccccc1Cl (centres undefined),1.99% (inactive),–
CC(C)c1cccc(C(C)C)c1O,-3.03% (inactive),–
O=C(CCCN1CCC2(CC1)C(=O)NCN2c1ccccc1)c1ccc(F)cc1,-0.0535% (inactive),–
O=P1(N(CCCl)CCCl)NCCCO1 (centres undefined),-3.04% (inactive),–
NCCc1ccc(O)cc1,-0.701% (inactive),–
COc1ccc2c(c1OC)C(=O)O[C@H]2[C@@H]1c2cc3c(cc2CCN1C)OCO3,-11.2% (inactive),–
CCC1(c2ccc(N)cc2)CCC(=O)NC1=O (centres undefined),-8.23% (inactive),–
C=C(C)[C@H]1CN[C@H](C(=O)O)[C@H]1CC(=O)O,-1.81% (inactive),–
